Screening data (PubChem)
Shown are actives, neighbours in structure and some others; about 19% of the full set was active somewhere.
TDP1 cell CPT – qHTS for Inhibitors of human tyrosyl-DNA phosphodiesterase 1 (TDP1): qHTS in cells in presence of CPT | hit rate 12% among 420,000 | chicken DT40 Tdp1-/-;hTDP1 cells + 20 nM CPT, ATP luminescence, 48 h | AID 686979, 2013 | Potency, µM (highest dose often 46.2 µM), for the others: at the top dose activity change, negative = growth inhibition, hits mostly inhibitors; note: nearly all actives have a fitted effect of over 55% in size
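Chicken DT40 Tdp1-/- cells stably complemented with human TDP1 were seeded at 400 cells/well in medium containing 20 nM camptothecin, exposed to pin-transferred compounds, and grown at 37 °C for at least 48 hr. Viability was read as ATP luminescence.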
KB-3-1 cytotox – qHTS assay for MDR1-selective chemotherapeutics: Primary screen using the parental adenocarcinoma cell KB-3-1; KB-3-1 viability, CellTiter-Glo ATP luminescence, 72 h; Potency, µM (top dose mostly 46.1 µM), usual class: cytotoxic; hit rate 1.4% among 400,000; AID 1347075, 2019; note: nearly all actives have a fitted effect of over 60% in size
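72 h, 37 °C compound treatment of KB-3-1 parental cells; CellTiter-Glo added, 10 min, luminescence read. Data corrected against DMSO-only plates and normalized before curve fitting.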
KB-V1 MDR tox – qHTS assay for MDR1-selective chemotherapeutics: Primary screen using the drug-selected MDR subline cells KB-V1; KB-V1 MDR cells viability, CellTiter-Glo, 72 h; Potency, µM (titrated, usually from 46.1 µM), most hits filed as cytotoxic; hit rate 3.4% among 400,000; AID 1347076, 2019; note: nearly all actives have a fitted effect of over 60% in size
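Cytotoxicity toward P-gp-expressing KB-V1 cells was determined as loss of CellTiter-Glo luminescence after 72 h at 37 degrees C. Compounds were tested in quantitative HTS format across a concentration range, with curves fitted to normalized data.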
DT40 TDP1 no CPT – qHTS for Inhibitors of human tyrosyl-DNA phosphodiesterase 1 (TDP1): qHTS in cells in absence of CPT | DT40 Tdp1-/- hTDP1 cells, no CPT, ATP luminescence, 48 h | Potency, µM (titrated, usually from 46.2 µM), inactives show top-dose activity change, negative = growth inhibition, most hits filed as inhibitors | hit rate 15% among 420,000 | AID 686978, 2013; note: nearly all actives have a fitted effect of over 55% in size
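Cells were dispensed at 400 per well, compounds added by pin tool, plates incubated ≥48 hr at 37 °C, then CellTiter-Glo added for 30 min at room temperature before luminescence reading. Line: DT40 Tdp1-/- complemented with hTDP1; camptothecin omitted.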
HT1080 IDH1KD tx – qHTS for induction of synthetic lethality in tumor cells producing 2HG: qHTS for the HT-1080-IDH1KD cell line | HT-1080 IDH1 knockdown viability, ATP luminescence, 48 h | Potency, µM (doses to about 46.1 µM), for the others: at the highest dose activity, negative = toxicity, hits mostly cytotoxic | hit rate 2% among 360,000;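 note: 0% = DMSO wells and -100% = cell-free medium wells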
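Luminescent ATP read-out (CellTiter-Glo, 10 min at room temperature) after 48 h compound exposure at 37 °C gave viability of IDH1-knockdown HT-1080 cells. Activity was normalised to DMSO and cell-free wells, then fitted as concentration-response curves.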
HT1080NT lethal – qHTS for induction of synthetic lethality in tumor cells producing 2HG: qHTS for the HT-1080-NT fibrosarcoma cell line. HT-1080-NT fibrosarcoma viability, CellTiter-Glo ATP luminescence, 48 h. Potency, µM (titrated, usually from 46.1 µM), for the others: at the highest dose activity, negative = less viability, most hits filed as cytotoxic. hit rate 1.6% among 360,000. AID 686970, 2013;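 note: NT is the 2HG producing partner of a matched IDH1 knockdown line; 0% = DMSO-treated cells and -100% = media-only wells without cells; nearly all actives have a fitted effect of over 55% in size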
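HT-1080-NT; 750 cells/well; 5% FBS RPMI; 48 h compound, 37 degrees C; CellTiter-Glo luminescence; curve fitting and curve-class assignment.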
Starred values were filed as active, the others as inactive; i = inactive; ? = inconclusive; · = not tested or not shown. Calls come from the whole dose curve; as a rule, active = well fitted curve in the direction sought with a large enough effect; inconclusive = small, poorly fitted or top-dose-only effect, or another doubt; inactive = no such curve, though single readings can be large; an effect the other way counts as inactive or inconclusive. Unless noted, % is set by controls: 0 for no effect and ±100 for the full control effect; potency is the fitted concentration of half-maximal effect.

SMILES | TDP1 cell CPT | KB-3-1 cytotox | KB-V1 MDR tox | DT40 TDP1 no CPT | HT1080 IDH1KD tx | HT1080NT lethal
O=C(COc1ccccc1C(=O)OCC(=O)Nc1cccc2ccccc12)Nc1ccc(Br)cc1 | ? | i | i | ? | · | ·
CCc1noc(C)c1C(=O)NNC(=O)COc1cc(C)ccc1C | -9% | i | i | 5% | 7% | -2%
CCC(=O)Nc1cccc(C(=O)N(Cc2ccccc2)Cc2ccccc2)c1 | ? | i | i | ? | 4% | -2%
CCc1cccc2[nH]c3cc([N+](=O)[O-])ccc3c12 | -2% | ? | 13µM* | ? | -22% | -11%
NC(=O)CC(NC(=O)Cc1ccc(Br)cc1)c1ccc(NC2CCCC2)c([N+](=O)[O-])c1 (stereo not drawn) | ? | ? | i | ? | -1% | -1%
COc1ccccc1N(C)S(=O)(=O)c1ccc(C(=O)Nc2ncc(C)s2)cc1 | ? | · | · | ? | -15% | 0%
Cc1ccc(NC(=O)c2nc(S(C)(=O)=O)ncc2N(Cc2ccccc2)Cc2ccco2)c(C)c1 | 13µM* | i | i | 18µM* | · | ·
O=C(COc1ccccc1C(=O)Nc1cccc([N+](=O)[O-])c1)Nc1ccc(Br)cc1 | 7.9µM* | ? | ? | 16µM* | · | ·
O=C1Oc2ccccc2C(=O)/C1=C\N1CCN(c2ccccc2)CC1 | -3% | i | i | -14% | ? | ?
CC1=C(C(=O)OCC(C)C)C(c2cc3c(cc2Br)OCO3)NC(=O)N1C (stereo not drawn) | 18µM* | i | i | ? | ? | ?
O=C(Cc1ccccc1)NC(Nc1ccccc1)C(Cl)(Cl)Cl (stereo not drawn) | ? | i | i | -20% | 0% | 2%
COc1cc(OC)cc(C(=O)Nc2ccccc2S(=O)(=O)N2CCCC2OC(C)=O)c1 (stereo not drawn) | ? | i | i | ? | -12% | 3%
Cn1c(=O)c(=O)n(C)c2cc(N3CCCC3)c(NS(=O)(=O)c3ccc(Cl)cc3)cc21 | ? | i | i | ? | -6% | -10%
CC1CCN(c2ccc(C(=O)N3CCOCC3)cc2[N+](=O)[O-])CC1 | -29% | i | i | ? | 9% | 7%
CCN1C(=O)c2ccc(C(=O)Nc3ccc4c(c3)OCO4)cc2C1=O | 8% | i | i | -1% | 0% | 11%
CCOC(=O)c1sc(NC(=O)CCc2ccccc2)nc1C | 1.8µM* | ? | i | 1.2µM* | -6% | -17%
COc1ccccc1NC(=O)CSc1nc(-c2ccccc2F)nc2cc(=O)[nH]n12 | ? | i | i | ? | · | ·
COc1ccc(Br)cc1CNC(=O)CSc1n[nH]c(-c2ccccc2)n1 | 13µM* | ? | i | 21µM* | · | ·
O=C(CCCSc1nnnn1-c1cccc2ccccc12)c1ccc(F)cc1 | -16% | i | ? | 21µM* | ? | -5%
CC(=O)NC1C(=O)N=C(SCC(=O)Nc2cccc(Cl)c2)NC1=O (stereo not drawn) | -6% | i | i | -11% | 21% | 0%
N/C(=N\OC(=O)c1cccc2ccccc12)c1ccncc1 | -25% | i | i | -17% | -8% | 6%
CCCCNCc1cc(Br)c(OCC(=O)NCc2ccccc2)c(OC)c1 | -19% | i | ? | ? | -2% | -13%
COc1ccc(NS(=O)(=O)c2ccc3c(c2)NC(=O)CCS3)cc1Cl | 21µM* | ? | i | 18µM* | -3% | 0%
CCN1C(=O)C(CC(=O)Nc2ccc(OC)cc2)N(CCc2ccccc2)C1=S (stereo not drawn) | 4% | ? | 21µM* | -20% | ? | ?
COc1ccc(NC(=O)CC2C(=O)N(c3ccc(Cl)cc3)C(=S)N2CCc2ccccn2)cc1 (stereo not drawn) | 26µM* | ? | ? | ? | -2% | -18%
SMILES | TDP1 cell CPT | KB-3-1 cytotox | KB-V1 MDR tox | DT40 TDP1 no CPT | HT1080 IDH1KD tx | HT1080NT lethal
Cc1cc(-c2ccc(C)c(S(=O)(=O)N3CCN(c4cccc(C(F)(F)F)c4)CC3)c2)on1 | ? | ? | i | ? | · | ·
Cc1ccc(/C=N/NC(=O)Cc2c(F)cccc2Cl)s1 | -1% | i | i | -21% | -2% | 0%
S=C(NCc1ccccc1)NCc1ccco1 | -22% | i | i | -5% | 1% | -1%
O=C(NCC(F)(F)F)c1ccc(S(=O)(=O)Nc2ccccc2N2CCCC2)cc1 | -27% | i | i | -29% | 5% | 1%
Cc1nn(-c2nc3ccccc3[nH]2)c(N)c1-c1ccccc1 | ? | i | ? | 16µM* | ? | ?
CCCCSCCCNC(=O)C1CCC(CNS(=O)(=O)c2ccccc2)CC1 (stereo not drawn) | 16µM* | i | ? | ? | -15% | -2%
O=C(NC1CCCC1)c1ccc2c(c1)N(Cc1c(F)cccc1Cl)C(=O)c1ccccc1S2 | 16µM* | i | i | 16µM* | · | ·
Cc1c(CCOC(=O)c2ccc(N3CCOCC3)c([N+](=O)[O-])c2)sc[n+]1CC#N | 4.6µM* | 21µM* | ? | 2.6µM* | ? | 23µM*
CN(Cc1ccccc1)c1cc2c(c3c1ccn3C)C1CCC2C1 (stereo not drawn) | ? | i | i | ? | -17% | -10%
CCOc1ccc(-c2cc(-c3nc(-c4cc(OC)c(OC)c(OC)c4)no3)[nH]n2)cc1Cl | 5.8µM* | i | i | 3.3µM* | · | ·
COc1ccccc1N1CCN(C(=O)Nc2ccc([N+](=O)[O-])cc2)CC1 | ? | i | i | 16µM* | -3% | -5%
C/C(=N\NC(=S)Nc1ccc(F)cc1)C1CC1 | ? | i | i | ? | 11µM* | 8.9µM*
Cc1ccc(NC(=O)C2(C)CCN2C(=O)Cc2ccc(C(C)C)cc2)cc1 (stereo not drawn) | ? | ? | ? | 23µM* | ? | ?
